Only some compounds are listed: those with a hit (about 2.9% of all), similar ones and a draw of the others.
FBA Mtb inh: Mtb FBA enzyme inhibitors, primary screen, biochemical, fluorescence, strain H37Rv | Fructose-bisphosphate aldolase (Mycobacterium tuberculosis (strain ATCC 25618 / H37Rv)), … | purified M. tuberculosis FBA, fluorescence read-out | inhibition, % at 1 µM | actives 2.3% (n = 360,000); in the data active means inhibition above about 27%;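 further: 0% = vehicle and 100% = reference inhibitor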
Target sequence (P9WQA3 whole entry, looked up): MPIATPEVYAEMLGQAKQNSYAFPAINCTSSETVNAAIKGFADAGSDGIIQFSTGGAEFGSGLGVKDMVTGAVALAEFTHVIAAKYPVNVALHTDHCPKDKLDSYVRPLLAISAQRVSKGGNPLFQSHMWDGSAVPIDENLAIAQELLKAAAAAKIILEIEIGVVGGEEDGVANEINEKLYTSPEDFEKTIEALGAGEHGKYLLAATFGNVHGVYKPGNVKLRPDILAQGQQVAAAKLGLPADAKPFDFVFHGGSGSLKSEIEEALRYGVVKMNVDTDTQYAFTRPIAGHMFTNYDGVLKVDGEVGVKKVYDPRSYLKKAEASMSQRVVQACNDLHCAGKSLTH
FadD28 binding: inhibitors of FadD28 bisubstrate probe binding, primary screen, biochemical, fluorescence polarization, single point; Mycobacterium tuberculosis FadD28 fatty-acid-AMP ligase; inhibition, % at 12.5 µM; actives 0.22% (n = 360,000); in the data active means inhibition above about 8.5%, passing the limit was not always enough; inconclusive means no clear call, values can overlap the other calls
Mtb BioA inh: M. tuberculosis BioA enzyme inhibitors, primary screen, biochemical, plate reader, single point, HTS | purified M. tuberculosis BioA enzyme | 7,8-diaminopelargonic acid synthase BioA (Mycobacterium tuberculosis) | actives 0.096% (n = 360,000) | inhibition, % at 9.99 µM; in the data active means inhibition above about 40%; inconclusive means no clear call, values can overlap the other calls
Mtb hypoxia inh: PubChem AID 1159583. M. tuberculosis hypoxia-regulated fluorescent reporter, fluorescence. fluorescence inhibition, % (test concentration not listed). actives 0.1% (n = 300,000); in the data active means fluorescence inhibition mostly above about 23%, no sharp cut-off; inactive means mostly below about 17%
GDH-TPI inh: GDH-TPI coupling enzyme inhibitors, primary screen, artefact control for M. tuberculosis FBA inhibitor project, biochemical, absorbance, full deck | actives 1.2% (n = 360,000) | GDH-TPI coupled enzyme counterscreen, NADH absorbance | inhibition, % at 4.8 µM; in the data active means inhibition above about 30%;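 further: 0% = DMSO wells and 100% = wells lacking the enzyme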
An asterisk follows results filed as active; ? = inconclusive; . = not tested or not shown; + = active, no number.

SMILES | FBA Mtb inh | FadD28 binding | Mtb BioA inh | Mtb hypoxia inh | GDH-TPI inh
Cc1cccc(C2C3=C(Nc4[nH]n(-c5ccccc5)c(=O)c42)c2ccccc2C3=O)c1 (stereo not given) | -16 | 22* | . | 6 | 2
Cc1noc(C)c1NC(=O)Nc1ccc2c(c1)C(=O)N([C@@H](C)CO)C[C@@H](C)[C@@H](CN(C)C(=O)Nc1c(C)noc1C)OCCCC[C@@H](C)O2 | . | . | 9 | . | .
Cc1nn(C)cc1/C=C1\SC(=S)NC1=O | 0 | 0 | -2 | 4 | 12
C=CCNc1nnc(-c2ccncc2)s1 | 181* | -3 | . | . | 12
CCCCn1c(NS(=O)(=O)c2ccccc2)c(S(=O)(=O)c2ccc(C)cc2)c2nc3ccccc3nc21 | 4 | ? | . | -5 | 15
COc1ccccc1C1c2[nH]c3ccccc3c2CCN1Cc1ccc(NC(C)=O)s1 (stereo not given) | 8 | 0 | -2 | 7 | 32*
COc1ccccc1C1/C(=C(/O)c2ccccc2)C(=O)C(=O)N1CC(C)O (stereo not given) | 5 | 10* | 1 | . | 12
COCc1c(C(=O)Nc2nnc(C3CC3)s2)oc2ccccc12 | -1 | -1 | -3 | . | 44*
Cc1cc(=O)oc2cc(OCC(=O)N3C[C@H]4C[C@@H](C3)c3cccc(=O)n3C4)ccc12 | 6 | -3 | 0 | . | -6
CC(C)(C)C(O)=C(C#N)c1nc2ccccc2[nH]1 | . | . | . | -1 | .
CC(c1ccco1)N(C(=O)c1ccccc1NS(=O)(=O)c1ccc(Cl)c([N+](=O)[O-])c1)c1ccccn1 (stereo not given) | 3 | 1 | 0 | -2 | 32*
Cc1ccc(NC(C)C(=O)NN=Cc2c[nH]c3ccccc23)cc1 (stereo not given) | . | . | . | -9 | .
O=C(N/N=C/c1c(O)n(Cc2ccccc2)c(=O)[nH]c1=O)c1ccccc1O | 9 | 4 | . | 8 | 35*
c1ccc(-c2ccc(C3=Nn4c(nnc4-c4cc(-c5ccccc5)n[nH]4)SC3)cc2)cc1 | -3 | -4 | -1 | 22 | 44*
O=C(NCCN1CCOCC1)c1ccc2ccccc2n1 | 0 | 3 | . | 2 | 6
O=C(N/N=C/c1cccnc1)c1cc2ccccc2o1 | 5 | -5 | 4 | . | 31*
Cc1ccc(S(=O)(=O)Nc2ccc(Nc3nccn4c(-c5ccc6ccccc6c5)cnc34)cc2)cc1 | 11 | -2 | -2 | . | 32*
CN(C)c1ccc(/C=N/NC(=O)CNC(=O)c2ccc3c(c2)OCCO3)cc1 | 24 | 0 | . | . | 40*
COc1ccc(N2CCN(S(=O)(=O)c3c(C)noc3/C=C/N(C)C)CC2)cc1 | 2 | 1 | 0 | -2 | 40*
CC(=O)c1c(C)[nH]c(C(=O)COC(=O)c2nccnc2N)c1C | 157* | -3 | -1 | 11 | 10
COc1cc(/C=N/NC(=O)Cc2nnc(N)s2)cc(OC)c1OC | 6 | -3 | . | . | 6
CN(C)CCCNc1oc(-c2ccc(Cl)cc2)nc1S(=O)(=O)c1ccccc1 | 5 | 0 | -1 | 6 | 11
CCOC(=O)c1cc(-c2cccs2)nc2c1c(C)nn2-c1ccccn1 | 23 | -5 | 0 | 4 | 37*
CCCCn1c(=NC(=O)c2ccco2)c(C(=O)OCC)cc2c(=O)n3cccc(C)c3nc21 | 173* | -2 | . | -6 | 6
Cc1noc(C)c1S(=O)(=O)Nc1ccc2c(c1)C(=O)N([C@@H](C)CO)C[C@@H](C)[C@H](CN(C)Cc1ccc(C(F)(F)F)cc1)OCCCC[C@@H](C)O2 | . | . | 3 | . | .
SMILES | FBA Mtb inh | FadD28 binding | Mtb BioA inh | Mtb hypoxia inh | GDH-TPI inh
CCOc1ccc(/C=C/C(=O)Nc2ccc(C(N)=O)cc2)cc1OC | 5 | -1 | . | 7 | 51*
Nc1ccc(-c2ncc(-c3ccccc3)o2)cc1 | + | 4 | 0 | 13 | 27
CC(=O)Nc1ccccc1 | -1 | -1 | 0 | 2 | -6
CSCC[C@H](NC(=O)OC(C)(C)C)C(=O)NN=Cc1cccc2nccnc12 | . | . | . | 18 | .
CNC[C@@H]1OCCCC[C@H](C)Oc2ccc(NS(=O)(=O)c3c(C)noc3C)cc2C(=O)N([C@H](C)CO)C[C@@H]1C | . | . | -1 | . | .
COc1ccc(Nc2nc(-c3ccccc3)nc3ccccc23)cc1S(=O)(=O)N1CCOCC1 | 7 | -1 | -2 | -4 | 40*
CCCC#Cc1cnc2c(c1)C(=O)N([C@H](C)CO)C[C@@H](C)[C@@H](CN(C)C(=O)CCN1CCCCC1)O2 | . | . | -2 | . | .
Cc1cc(C)cc(N(CC(=O)NC2CCCCC2)C(=O)CNC(=O)c2ccco2)c1 | 1 | -1 | -1 | 5 | -1
CS(=O)c1ccccc1O (stereo not given) | -7 | -2 | -1 | -3 | -1
COc1ccc(/C=C/C(=O)Nc2cccc(S(=O)(=O)NC3=NCCCCC3)c2)c(OC)c1 | 4 | -5 | -1 | 3 | 36*
C[C@H](CO)N1C[C@H](C)[C@H](CN(C)C(=O)Nc2cccc3ccccc23)Oc2c(NC(=O)c3cnccn3)cccc2C1=O | . | . | 0 | . | .
CC(=NNC(=O)c1ccc(Cn2cc(Br)cn2)o1)c1ccc(NC(=O)c2ccoc2C)cc1 | . | . | . | -1 | .
CCC(=O)Nc1ccc2c(c1)OC[C@H](C)N(C(=O)c1cccnc1)C[C@@H](C)[C@H](OC)CN(C)C2=O | . | . | -5 | . | .
CN(C)CCNc1oc(-c2ccccc2F)nc1C#N | 145* | 0 | -2 | . | 16
O=C(C[C@@H]1CC[C@H](NC(=O)Nc2ccc(F)cc2)[C@@H](CO)O1)NCCN1CCCC1 | . | . | 0 | . | .
O=C(NN=Cc1ccc2c(c1)OCO2)c1ccncc1 | 0 | -4 | 0 | . | 33*
CCOC(=O)c1nc2sc3c(c2c(=O)n1C(C)C(=O)OCC)CCCC3 (stereo not given) | 135* | -1 | 2 | 16 | 11
Cc1ccc(NC(=O)CN2C(=O)S/C(=C\c3ccc(-c4cccc(C(=O)O)c4C)o3)C2=O)cc1C | 0 | 12* | . | 7 | 14
COc1ccc(C(=O)c2ccc(OC)cc2OC)cc1 | -2 | 1 | 0 | . | 6
COc1ccc(-c2cc(=O)oc3cc(OCc4nn[nH]n4)ccc23)cc1 | 2 | -5 | 3 | 2 | 36*
C#CCOc1c(Cl)cc(C2C3=C(CCCC3=O)N(CC(=O)O)C3=C2C(=O)CCC3)cc1OC | 159* | -2 | -1 | . | 16
